Our source for the Inhibition values is ChEMBL document CHEMBL1157539, “Thousands of chemical starting points for antimalarial lead identification” (Nature, 2010).

SMILES strings stand for the structures.

Common to all, as to type: functional
For test [1], the system named is Plasmodium falciparum. The experiment in a line: GSK_TCMDC: Inhibition of Plasmodium falciparum 3D7 in whole red blood cells, using parasite LDH activity as an index of growth. Test compounds present at 2uM.
The test system of test [2] is Plasmodium falciparum. The experiment in a line: GSK_TCMDC: Inhibition of Plasmodium falciparum Dd2 in whole red blood cells, using parasite LDH activity as an index of growth. Test compounds present at 2uM.
The next test concerns HepG2. The experiment in a line: GSK_TCMDC: Percent inhibition of human HepG2 cell line. Test compounds present at 10uM.

In general, Inhibition refers to the percentage by which the read-out fell short of the control.

In the case of `Cc1cc(N[C@@H](CC(C)C)C(=O)NCCOc2ccccc2)nc(NCCc2ccc(F)cc2)n1.O=C(O)C(F)(F)F`, the Inhibition with Plasmodium falciparum [1] was 95%; with Plasmodium falciparum [2], 54%; with HepG2 it was 25%.
`COc1cccc(CC(=O)N2CCC(n3c(C)nc4ccc(C)cc43)CC2)c1`: the Inhibition with Plasmodium falciparum [1] came out at 100%; in the test with Plasmodium falciparum [2] it was 99%; in the test on HepG2, 1%.
As to `CCOc1cc(C(=O)NC2CC(C)(C)NC(C)(C)C2)ccc1-c1cc2cc(Cl)c(Cl)cc2[nH]1`, the Inhibition with Plasmodium falciparum [1] is recorded as 100%; in the test on Plasmodium falciparum [2], 46%; with HepG2 it was 37%.
The like results for `CC(NC(=O)NC1CCC(CCN2CCCc3ccccc32)CC1)c1cccc2ccccc12.O=C(O)C(F)(F)F` (configuration not stated) were, in that order, 90%, 83% and 0%.
`COc1cc2c(cc1C(F)(F)F)N(C(=O)Nc1cc(-c3ccncc3)cc(-c3cccnc3)c1)CC2`: the Inhibition with Plasmodium falciparum [1] is given as 95%; in the test with Plasmodium falciparum [2], 50%; with HepG2, 64%.
For `CN(C)CCNC(=O)N1CCCN(c2ncnc3cc(-c4ccc(Cl)cc4)sc23)CC1.O=C(O)C(F)(F)F` the same measures were 98%, 21% and 41%.
Take `CC1CN(c2cnn(Cc3ccc(NC(=O)Nc4ccc(F)cc4[N+](=O)[O-])cc3)c(=O)c2Cl)CC(C)N1.O=C(O)C(F)(F)F` (configuration not stated): the Inhibition with Plasmodium falciparum [1] turned out to be 89%; in the test with Plasmodium falciparum [2], 10%; with HepG2, 4%.
For `COc1ccc2nccc([C@@H](O)CN3CCC(NCc4cc5c(F)ccc(F)c5[nH]4)CC3)c2c1.O=C(O)C(=O)O` the same measures were 100%, 67% and 29%.
Regarding `O=C(NCCCCN1CCC(C(c2ccccc2)c2ccccc2)CC1)c1ccc(NC(=O)c2ccc(Cl)cc2)cc1`, the Inhibition was determined as 100% in the test on Plasmodium falciparum [1], 47% with Plasmodium falciparum [2] and 12% in the test with HepG2.
